Measured values reported in the supplement of paper PMC10849652.
The full data set covers some 8,800 targets. This sample favours those with a hit. About 0.5% of all pairs of compound and target were hits.

What was measured:
Experiment in all cases: log2 fold change, soluble protein after heating vs DMSO (PISA); higher = thermal stabilisation; K562 lysate, 10 uM; active = over 0.2 and 3.5 SD of the protein, either way, in both replicates (recomputed)
vemurafenib = compound: CCCS(=O)(=O)Nc1ccc(F)c(C(=O)c2c[nH]c3ncc(-c4ccc(Cl)cc4)cc23)c1F [vemurafenib]
Summary of the method: (§1)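 To prepare the extract, K562 pellets were dounce-homogenised in PBS pH 7.4 with 1 mM MgCl2, giving crude material at 1 mg/mL protein. This was treated with 10 μM compound for 30 min, then heated in aliquots for 3 min over 48°C-58°C before pooling and addition of NP-40 to 0.5% at 4°C. Centrifugation at 21,000xg for 90 min left soluble protein in the supernatant, which TMTpro 16plex LC-MS/MS quantified with equalised channel sums. Results are log-two fold changes in thermal stability compared with solvent controls, from duplicates.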

[1] = compound: CCCS(=O)(=O)Nc1ccc(F)c(C(=O)c2c[nH]c3ncc(Cl)cc23)c1F
Summary of the method: as §1

barasertib = compound: CCN(CCCOc1ccc2c(Nc3cc(CC(=O)Nc4cccc(F)c4)[nH]n3)ncnc2c1)CCOP(=O)(O)O [barasertib]
Summary of the method: as §1

[2] = compound: CC[C@@H]1C(=O)N(C)c2cnc(Nc3ccc(C(=O)NC4CCN(C)CC4)cc3OC)nc2N1C1CCCC1
Summary of the method: as §1

volasertib = compound: CC[C@@H]1C(=O)N(C)c2cnc(Nc3ccc(C(=O)N[C@H]4CC[C@H](N5CCN(CC6CC6)CC5)CC4)cc3OC)nc2N1C(C)C [volasertib]
Summary of the method: as §1

[3] = compound: CCn1c(C(=O)N(C2CC2)C2CC2)cc2c3c(ncn3C)c(Nc3cc(C)n(C)n3)nc21
Summary of the method: as §1

[4] = compound: CCn1cc(-c2ccnc3[nH]c(-c4cccc(CN(C)C)c4)cc23)c(-c2ccc(NC(=O)N(C)C)cc2)n1
Summary of the method: as §1

[5] = compound: CN1CCC(CNc2ccc3ncc(-c4cccc(OC(F)(F)F)c4)n3n2)CC1
Summary of the method: as §1

saracatinib = compound: CN1CCN(CCOc2cc(OC3CCOCC3)c3c(Nc4c(Cl)ccc5c4OCO5)ncnc3c2)CC1 [saracatinib]
Summary of the method: as §1

sotrastaurin = compound: CN1CCN(c2nc(C3=C(c4c[nH]c5ccccc45)C(=O)NC3=O)c3ccccc3n2)CC1 [sotrastaurin]
Summary of the method: as §1

Measured: log2 fold change

COQ9 (UniProt O75208)
inactive: vemurafenib -0.023 | [1] 0.126 | [2] 0 | volasertib -0.012 | [3] 0.002 | [4] 0.015 | [5] -0.066 | saracatinib -0.001 | sotrastaurin -0.101
active: barasertib 0.275

DOCK10 (UniProt Q96BY6)
active: [4] -0.747
inactive: vemurafenib 0.095 | [1] -0.008 | barasertib -0.054 | [2] 0.085 | volasertib 0.027 | [3] 0.043 | [5] 0.387 | saracatinib 0.001 | sotrastaurin 0.007

CINP isoform 3 (UniProt Q9BW66)
inactive: vemurafenib -0.071 | [1] 0.01 | barasertib 0.052 | [2] 0.098 | volasertib -0.05 | [3] -0.033 | [4] -0.331 | [5] 0.189 | saracatinib 0.047 | sotrastaurin 0.014

CNP (UniProt P09543)
inactive: vemurafenib 0.005 | [1] -0.011 | barasertib 0.003 | [2] -0.097 | volasertib -0.022 | [3] 0.019 | [4] -0.023 | [5] -0.028 | saracatinib 0.01 | sotrastaurin -0.008

CNDP2 (UniProt Q96KP4)
inactive: vemurafenib 0.01 | [1] 0.023 | barasertib -0.01 | [2] 0.11 | volasertib 0.041 | [3] -0.032 | saracatinib 0.01 | sotrastaurin 0.013
active: [4] -0.343 | [5] 0.278

CKS1B (UniProt P61024)
UniProt P61024, sequence (P61024 whole entry, looked up): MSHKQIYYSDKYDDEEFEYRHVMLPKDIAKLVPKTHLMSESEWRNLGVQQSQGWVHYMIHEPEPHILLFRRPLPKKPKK
active: [4] 0.391
inactive: vemurafenib -0.047 | [1] -0.029 | barasertib 0.029 | [2] -0.031 | volasertib -0.018 | [3] -0.017 | [5] -0.268 | saracatinib 0.044 | sotrastaurin 0.025

CHURC1 isoform 2 (UniProt Q8WUH1)
UniProt Q8WUH1, sequence (Q8WUH1 whole entry, looked up): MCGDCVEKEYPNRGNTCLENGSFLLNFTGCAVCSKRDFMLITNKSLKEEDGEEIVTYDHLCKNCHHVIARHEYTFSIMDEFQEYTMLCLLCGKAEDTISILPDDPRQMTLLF
inactive: vemurafenib 0.019 | [1] -0.166 | barasertib 0.194 | [2] 0.038 | volasertib 0.129 | [3] 0.018 | [4] -0.108 | [5] 0.024 | saracatinib -0.071 | sotrastaurin -0.013

CLIC2 (UniProt O15247)
inactive: vemurafenib -0.004 | [1] 0.007 | barasertib -0.039 | [2] -0.014 | volasertib -0.011 | [3] -0.006 | [4] -0.064 | [5] -0.005 | saracatinib 0.015 | sotrastaurin 0

CLUH, A0A494C0R8
active: [4] 0.59
inactive: vemurafenib -0.11 | [1] 0.027 | barasertib -0.092 | [2] 0.097 | volasertib -0.005 | [3] 0 | [5] -0.047 | saracatinib 0.03 | sotrastaurin 0.051

COTL1 (UniProt Q14019)
active: [4] 0.37
inactive: vemurafenib -0.002 | [1] -0.017 | barasertib -0.068 | [2] 0.019 | volasertib 0.02 | [3] 0.027 | [5] -0.076 | saracatinib -0.019 | sotrastaurin -0.045

DOCK7 (UniProt Q96N67)
inactive: vemurafenib 0.045 | [1] 0.021 | barasertib 0.027 | [2] -0.057 | volasertib -0.01 | [3] 0 | [4] -0.068 | [5] -0.041 | saracatinib -0.028 | sotrastaurin 0.02

DOCK8 (UniProt Q8NF50)
inactive: vemurafenib 0.005 | [1] 0.013 | barasertib 0.034 | [2] -0.075 | volasertib -0.065 | [3] 0.04 | [4] 0 | [5] -0.033 | saracatinib 0.012 | sotrastaurin 0.023

DMXL1 (UniProt Q9Y485)
inactive: vemurafenib 0.024 | [1] 0.028 | barasertib -0.005 | [2] 0.015 | volasertib -0.06 | [3] 0.026 | [4] -0.017 | [5] -0.004 | saracatinib 0.002 | sotrastaurin 0.023

CPT1A (UniProt P50416)
inactive: vemurafenib 0.024 | [1] 0.035 | barasertib 0.048 | [2] 0.038 | volasertib 0.032 | [3] -0.018 | [4] 0 | [5] -0.137 | saracatinib -0.004 | sotrastaurin -0.014

DIAPH1 (UniProt O60610)
UniProt O60610, sequence (O60610 whole entry, looked up): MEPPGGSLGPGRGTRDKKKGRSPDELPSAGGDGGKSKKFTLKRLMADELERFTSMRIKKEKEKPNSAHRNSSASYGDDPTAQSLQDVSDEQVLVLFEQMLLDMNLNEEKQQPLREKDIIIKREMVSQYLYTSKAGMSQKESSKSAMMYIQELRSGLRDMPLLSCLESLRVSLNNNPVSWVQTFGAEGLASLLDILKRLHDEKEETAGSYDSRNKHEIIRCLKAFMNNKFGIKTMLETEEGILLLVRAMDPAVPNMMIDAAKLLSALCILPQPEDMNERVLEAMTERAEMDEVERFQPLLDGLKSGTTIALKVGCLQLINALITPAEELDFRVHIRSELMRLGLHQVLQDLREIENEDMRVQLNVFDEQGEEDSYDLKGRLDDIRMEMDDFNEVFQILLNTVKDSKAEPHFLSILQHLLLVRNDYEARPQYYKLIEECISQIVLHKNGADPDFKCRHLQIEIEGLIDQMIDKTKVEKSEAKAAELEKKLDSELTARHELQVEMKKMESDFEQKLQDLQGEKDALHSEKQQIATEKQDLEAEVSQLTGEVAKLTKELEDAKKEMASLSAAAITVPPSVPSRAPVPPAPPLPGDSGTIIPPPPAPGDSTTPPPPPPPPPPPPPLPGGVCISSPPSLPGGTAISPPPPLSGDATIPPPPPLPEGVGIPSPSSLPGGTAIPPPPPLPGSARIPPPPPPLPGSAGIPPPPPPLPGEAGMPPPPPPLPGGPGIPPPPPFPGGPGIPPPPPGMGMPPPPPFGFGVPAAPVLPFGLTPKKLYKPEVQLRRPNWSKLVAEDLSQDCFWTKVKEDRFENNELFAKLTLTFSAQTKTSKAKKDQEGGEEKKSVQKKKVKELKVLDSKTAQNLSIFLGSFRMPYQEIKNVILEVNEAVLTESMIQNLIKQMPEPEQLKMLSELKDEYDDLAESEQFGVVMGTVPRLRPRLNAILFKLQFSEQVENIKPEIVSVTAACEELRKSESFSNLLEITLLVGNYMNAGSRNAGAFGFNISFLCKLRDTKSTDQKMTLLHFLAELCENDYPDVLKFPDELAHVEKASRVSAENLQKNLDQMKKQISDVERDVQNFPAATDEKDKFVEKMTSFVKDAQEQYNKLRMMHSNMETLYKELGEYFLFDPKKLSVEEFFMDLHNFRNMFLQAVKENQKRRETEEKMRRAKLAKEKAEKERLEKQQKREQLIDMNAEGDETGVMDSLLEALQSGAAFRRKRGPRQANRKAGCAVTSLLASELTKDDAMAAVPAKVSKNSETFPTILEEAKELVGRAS
inactive: vemurafenib -0.002 | [1] -0.007 | barasertib 0.006 | [2] -0.001 | volasertib -0.002 | [3] 0.009 | [4] 0.091 | [5] -0.042 | saracatinib -0.006 | sotrastaurin -0.001

DHRS11 (UniProt Q6UWP2)
inactive: vemurafenib 0.015 | [1] 0.007 | barasertib 0 | [2] -0.019 | volasertib -0.026 | [3] 0.023 | [4] -0.03 | [5] 0.025 | saracatinib 0.013 | sotrastaurin 0.004

CMTM3 (UniProt Q96MX0)
UniProt Q96MX0, sequence (Q96MX0 whole entry, looked up): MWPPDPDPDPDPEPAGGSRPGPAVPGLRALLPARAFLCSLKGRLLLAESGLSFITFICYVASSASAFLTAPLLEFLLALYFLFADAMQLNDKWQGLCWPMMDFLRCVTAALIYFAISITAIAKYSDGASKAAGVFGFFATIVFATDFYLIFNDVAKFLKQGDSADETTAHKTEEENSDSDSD
inactive: vemurafenib 0.053 | [1] -0.014 | barasertib -0.04 | [2] -0.089 | volasertib 0.014 | [3] 0.03 | [4] 0.053 | [5] -0.055 | saracatinib 0.012 | sotrastaurin -0.005

CLCN3 (UniProt P51790)
UniProt P51790, sequence (P51790 whole entry, looked up): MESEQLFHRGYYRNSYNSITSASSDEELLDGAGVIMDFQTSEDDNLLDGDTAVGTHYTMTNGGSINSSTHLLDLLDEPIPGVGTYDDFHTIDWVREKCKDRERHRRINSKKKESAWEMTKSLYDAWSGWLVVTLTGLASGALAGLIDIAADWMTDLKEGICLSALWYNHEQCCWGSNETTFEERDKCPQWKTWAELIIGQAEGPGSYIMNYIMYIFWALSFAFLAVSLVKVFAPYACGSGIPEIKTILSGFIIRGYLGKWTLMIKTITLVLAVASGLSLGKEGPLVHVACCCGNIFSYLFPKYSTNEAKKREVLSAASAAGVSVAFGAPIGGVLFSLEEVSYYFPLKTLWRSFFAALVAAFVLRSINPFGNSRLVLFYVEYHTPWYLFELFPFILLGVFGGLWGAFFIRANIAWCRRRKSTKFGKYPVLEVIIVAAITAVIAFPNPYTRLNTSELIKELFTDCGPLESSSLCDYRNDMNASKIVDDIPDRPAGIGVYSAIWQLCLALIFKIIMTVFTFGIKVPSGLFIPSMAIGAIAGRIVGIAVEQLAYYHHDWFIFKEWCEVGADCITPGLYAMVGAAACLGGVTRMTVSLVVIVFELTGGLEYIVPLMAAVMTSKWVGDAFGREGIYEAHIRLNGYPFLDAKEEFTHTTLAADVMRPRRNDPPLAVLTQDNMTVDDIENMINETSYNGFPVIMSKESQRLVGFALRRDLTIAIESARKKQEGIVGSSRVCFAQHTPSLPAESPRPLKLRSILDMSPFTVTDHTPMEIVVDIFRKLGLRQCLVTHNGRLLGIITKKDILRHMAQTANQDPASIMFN
inactive: vemurafenib -0.096 | [1] -0.076 | barasertib 0.014 | [2] -0.178 | volasertib -0.025 | [3] 0.034 | [4] 0.009 | [5] 0.004 | saracatinib 0.01 | sotrastaurin -0.017

COG2 (UniProt Q14746)
inactive: vemurafenib 0.023 | [1] 0.012 | barasertib 0.077 | [2] -0.052 | volasertib -0.088 | [3] 0.106 | [4] 0.032 | [5] -0.093 | saracatinib 0.002 | sotrastaurin 0.037

CTPS1 (UniProt P17812)
UniProt P17812, sequence (P17812 whole entry, looked up): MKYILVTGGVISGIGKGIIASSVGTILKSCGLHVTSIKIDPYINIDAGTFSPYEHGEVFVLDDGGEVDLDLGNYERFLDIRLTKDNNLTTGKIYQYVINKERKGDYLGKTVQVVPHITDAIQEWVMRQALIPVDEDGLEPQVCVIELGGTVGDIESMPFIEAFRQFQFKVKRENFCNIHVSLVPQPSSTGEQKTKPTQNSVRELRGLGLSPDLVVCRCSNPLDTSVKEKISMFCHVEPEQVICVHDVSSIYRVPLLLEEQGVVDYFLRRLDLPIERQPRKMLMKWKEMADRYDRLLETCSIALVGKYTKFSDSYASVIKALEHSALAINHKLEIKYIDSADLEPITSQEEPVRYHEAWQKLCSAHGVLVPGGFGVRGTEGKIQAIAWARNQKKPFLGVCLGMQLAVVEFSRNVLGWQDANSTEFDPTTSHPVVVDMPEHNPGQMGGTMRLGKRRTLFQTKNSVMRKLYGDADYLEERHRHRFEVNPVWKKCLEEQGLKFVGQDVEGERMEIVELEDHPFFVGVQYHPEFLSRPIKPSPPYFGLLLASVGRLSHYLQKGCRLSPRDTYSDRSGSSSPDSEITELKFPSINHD
inactive: vemurafenib -0.008 | [1] 0.016 | barasertib -0.024 | [2] -0.065 | volasertib -0.04 | [3] 0.026 | [4] -0.041 | [5] -0.011 | saracatinib 0.007 | sotrastaurin 0.021

DDX20 (UniProt Q9UHI6)
inactive: vemurafenib -0.058 | [1] 0.018 | barasertib 0.011 | [2] -0.087 | volasertib -0.061 | [3] 0.036 | [4] -0.037 | [5] -0.094 | saracatinib 0.036 | sotrastaurin 0.004

CUEDC2 (UniProt Q9H467)
UniProt Q9H467, sequence (Q9H467 whole entry, looked up): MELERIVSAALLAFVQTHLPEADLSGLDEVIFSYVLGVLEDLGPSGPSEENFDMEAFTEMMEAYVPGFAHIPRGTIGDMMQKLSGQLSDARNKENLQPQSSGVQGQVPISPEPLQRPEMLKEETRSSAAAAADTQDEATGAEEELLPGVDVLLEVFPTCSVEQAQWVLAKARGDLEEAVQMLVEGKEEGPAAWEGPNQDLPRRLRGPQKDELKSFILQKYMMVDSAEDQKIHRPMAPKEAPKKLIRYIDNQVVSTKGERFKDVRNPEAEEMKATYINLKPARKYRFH
inactive: vemurafenib 0.06 | [1] 0.001 | barasertib 0.026 | [2] 0.038 | volasertib 0.027 | [3] -0.084 | [5] -0.07 | saracatinib 0.002 | sotrastaurin 0
active: [4] 0.694

CIC (UniProt I3L2J0)
active: barasertib 0.4
inactive: vemurafenib -0.077 | [1] -0.043 | [2] -0.057 | volasertib -0.032 | [3] 0.001 | [4] -0.05 | [5] -0.004 | saracatinib 0.021 | sotrastaurin -0.016

DHRS1 (UniProt Q96LJ7)
inactive: vemurafenib 0.436 | [1] 0.187 | barasertib 0.053 | [2] -0.045 | volasertib 0.012 | [3] -0.029 | [4] -0.042 | [5] -0.05 | saracatinib 0.001 | sotrastaurin 0.026

CLASP2 isoform 3 (UniProt O75122)
UniProt O75122, sequence (O75122 whole entry, looked up): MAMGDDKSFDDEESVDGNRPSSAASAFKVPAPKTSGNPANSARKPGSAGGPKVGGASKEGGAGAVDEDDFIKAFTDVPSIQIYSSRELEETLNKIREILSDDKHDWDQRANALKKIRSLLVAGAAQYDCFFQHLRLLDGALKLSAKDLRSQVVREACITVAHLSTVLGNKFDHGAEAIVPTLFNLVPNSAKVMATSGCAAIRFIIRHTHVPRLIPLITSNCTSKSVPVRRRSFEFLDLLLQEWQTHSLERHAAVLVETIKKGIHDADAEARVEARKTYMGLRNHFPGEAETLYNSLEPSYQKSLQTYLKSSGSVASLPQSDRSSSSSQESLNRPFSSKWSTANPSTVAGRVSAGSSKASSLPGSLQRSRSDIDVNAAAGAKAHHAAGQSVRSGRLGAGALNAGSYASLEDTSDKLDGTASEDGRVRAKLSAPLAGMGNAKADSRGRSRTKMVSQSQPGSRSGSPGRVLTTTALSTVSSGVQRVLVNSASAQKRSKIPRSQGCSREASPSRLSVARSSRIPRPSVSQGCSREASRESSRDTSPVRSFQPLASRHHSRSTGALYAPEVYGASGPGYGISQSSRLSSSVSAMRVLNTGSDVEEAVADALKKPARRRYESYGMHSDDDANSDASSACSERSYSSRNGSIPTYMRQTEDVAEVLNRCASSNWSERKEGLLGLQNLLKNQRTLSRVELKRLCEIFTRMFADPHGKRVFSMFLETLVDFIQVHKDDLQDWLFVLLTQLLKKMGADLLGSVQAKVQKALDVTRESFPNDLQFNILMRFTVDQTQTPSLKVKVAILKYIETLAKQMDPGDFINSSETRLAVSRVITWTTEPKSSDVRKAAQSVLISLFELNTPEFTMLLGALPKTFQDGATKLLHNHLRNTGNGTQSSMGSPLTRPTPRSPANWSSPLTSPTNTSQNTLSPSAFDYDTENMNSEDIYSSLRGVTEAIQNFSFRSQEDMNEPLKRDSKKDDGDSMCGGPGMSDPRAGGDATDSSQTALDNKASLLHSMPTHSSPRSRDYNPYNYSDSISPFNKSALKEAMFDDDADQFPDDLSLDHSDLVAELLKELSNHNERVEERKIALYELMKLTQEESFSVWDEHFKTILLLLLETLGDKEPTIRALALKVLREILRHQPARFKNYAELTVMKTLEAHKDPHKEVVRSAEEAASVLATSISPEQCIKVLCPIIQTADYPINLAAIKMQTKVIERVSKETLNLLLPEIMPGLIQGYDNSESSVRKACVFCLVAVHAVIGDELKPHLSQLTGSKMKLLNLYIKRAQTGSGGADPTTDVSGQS
inactive: vemurafenib 0.054 | [1] -0.002 | barasertib 0.02 | [2] 0.015 | volasertib -0.006 | [3] 0.013 | [4] -0.162 | [5] 0.093 | saracatinib 0.011 | sotrastaurin 0.01

DCTN1 (UniProt Q14203)
inactive: vemurafenib -0.025 | [1] 0.008 | barasertib 0.021 | [2] -0.021 | volasertib -0.048 | [3] 0.002 | [4] 0.034 | [5] -0.034 | saracatinib 0.029 | sotrastaurin -0.003

DLGAP5 (UniProt Q15398)
inactive: vemurafenib 0.01 | [1] 0.009 | barasertib 0.007 | [2] -0.018 | volasertib -0.013 | [3] 0 | [4] -0.024 | [5] 0.019 | saracatinib 0.013 | sotrastaurin -0.004

DHCR7 (UniProt Q9UBM7)
inactive: vemurafenib -0.02 | [1] 0.004 | barasertib 0.029 | [2] -0.061 | volasertib -0.036 | [3] 0.025 | [4] -0.033 | [5] -0.069 | saracatinib 0.017 | sotrastaurin -0.041

COG7 (UniProt P83436)
inactive: vemurafenib 0.003 | [1] 0.018 | barasertib 0.017 | [2] -0.054 | volasertib -0.076 | [3] -0.003 | [4] -0.209 | [5] -0.019 | saracatinib 0.05 | sotrastaurin 0.039

CKM (UniProt P06732)
UniProt P06732, sequence (P06732 whole entry, looked up): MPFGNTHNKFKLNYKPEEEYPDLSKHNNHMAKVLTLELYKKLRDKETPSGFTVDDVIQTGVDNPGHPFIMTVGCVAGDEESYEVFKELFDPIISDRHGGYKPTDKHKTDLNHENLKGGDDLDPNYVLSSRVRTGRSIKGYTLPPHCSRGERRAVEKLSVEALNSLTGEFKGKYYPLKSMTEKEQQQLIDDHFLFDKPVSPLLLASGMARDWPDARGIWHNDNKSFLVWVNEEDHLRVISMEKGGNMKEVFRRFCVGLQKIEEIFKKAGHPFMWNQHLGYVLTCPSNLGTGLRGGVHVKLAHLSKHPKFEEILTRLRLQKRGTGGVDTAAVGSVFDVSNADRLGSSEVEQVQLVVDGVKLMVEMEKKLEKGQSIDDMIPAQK
active: [4] -0.574
inactive: vemurafenib 0.072 | [1] -0.018 | barasertib -0.018 | [2] 0.086 | volasertib -0.084 | [3] -0.039 | [5] 0.17 | saracatinib -0.014 | sotrastaurin 0.086
